From PubChem
Sampled rows, rich in hits. Any-hit rate of the full collection: about 4.7%.
ADAM10 inh – human ADAM10 inhibitors, primary screen, biochemical, QFRET, HTS | recombinant ADAM10, EDANS/DABCYL FRET peptide cleavage, 3 h | inhibition, % at 7 µM | 0.62% of 370,000 active;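 active means inhibition above a per-campaign cutoff equal to the mean of compounds falling between control-based bounds plus 3 SD, cut at about 20% in these data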;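 further: 0% = DMSO wells while the 100% control is not disclosed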
DSG3 Ab inh – inhibitors of pemphigus antibody binding to DSG3, primary screen, biochemical, bead-based, flow cytometry, scFv-GFP; DSG3-coupled beads, scFv-anti-DSG3-GFP binding; active compounds read low; binding (percent of control), % at 10 µM; 0.48% of 310,000 active; AID 588358, 2011;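 active means binding more than 3 SD below its plate's average and above zero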;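 further: hits lower antibody fragment binding to DSG3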
MPTP block – mitochondrial permeability transition pore inhibitors, primary screen, biochemical, isolated mouse mitochondria, absorbance; Ca2+ swelling absorbance, 30 min; inhibition, % at 10 µM; 1.4% of 360,000 active; AID 602449, 2012;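 active means inhibition of 50% or more, scaled per plate between neutral and stimulator controls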;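 further: 0% = DMSO wells given calcium and 100% = 1 mM EGTA wells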
ADAM17 inh – ADAM17 inhibitors, primary screen, biochemical, QFRET; inhibition, % at 6.95 µM; recombinant ADAM17, EDANS/DABCYL FRET peptide cleavage; 0.83% of 370,000 active;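 active means inhibition above the mean of compounds lying between control limits plus 3 SD, set per campaign, cut at about 8.5% in these data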;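 further: 0% = DMSO-only wells as the low control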
rCAG binder – binders of r(CAG) RNA repeats, primary screen, biochemical, fluorescence | r(CAG) RNA repeat, TO-PRO-1 dye displacement fluorescence | inhibition, % at 3 µM | 1.3% of 370,000 active;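 active means inhibition above the plate cutoff, the mean of all test compounds on that plate plus 3 SD, cut at about 35% in these data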;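 further: 0% = DMSO alone and 100% = 100 µM mitoxantrone as full dye displacement; higher means more dye released from RNA so lower well fluorescence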
KLK7 zymogen act – proKLK7 zymogen activators, primary screen, biochemical, fluorescence intensity. Kallikrein-7 (Homo sapiens), P49862. 0.9% of 370,000 active. activation, % at 7 µM. purified proKLK7, EDANS-DABCYL substrate fluorescence; 100% is mature enzyme control, 0% vehicle;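 active means activation above the mean of all tested compounds plus 3 SD, computed per campaign excluding outliers beyond control limits, cut at about 13% in these data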
Target sequence (P49862 whole entry, looked up): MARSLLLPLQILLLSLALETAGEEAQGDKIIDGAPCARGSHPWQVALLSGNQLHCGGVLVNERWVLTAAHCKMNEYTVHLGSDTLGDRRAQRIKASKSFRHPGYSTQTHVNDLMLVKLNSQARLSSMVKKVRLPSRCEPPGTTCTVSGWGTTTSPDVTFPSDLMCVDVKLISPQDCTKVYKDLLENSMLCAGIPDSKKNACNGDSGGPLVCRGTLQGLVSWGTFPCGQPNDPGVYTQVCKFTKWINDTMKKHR
rCAG binder conf – small molecules binding CAG repeat RNA – biochemical, fluorescence, confirmation | shares compounds with rCAG binder | r(CAG) RNA repeat, TO-PRO-1 dye displacement fluorescence | inhibition, % at 3 µM | 70% of 4,300 active | AID 652065, 2013;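 active means inhibition above a per-plate cutoff, the mean inhibition of sample wells plus 3 SD, cut at about 35% in these data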;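 further: loss of TO-PRO-1 fluorescence as compound displaces dye from 1x1 AA loop RNA; 0% = DMSO only wells and 100% = 100 µM mitoxantrone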
dCAG dye counter – displacement of TO-PRO-1 from CAG DNA duplex, counter-screen for rCAG RNA repeat binder project, biochemical, fluorescence, TO-PRO-1 dye, d(CAG) DNA oligo | shares compounds with rCAG binder | d(CAG) DNA oligo TO-PRO-1 dye displacement | inhibition, % at 3 µM | 94% of 4,300 active;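 active means inhibition above its plate's cutoff, the mean test-well inhibition plus 3 SD, cut at about 4.8% in these data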;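 further: 0% = DNA dye mix with DMSO and 100% = 100 µM mitoxantrone; hits displace the dye from DNA and so lower well fluorescence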
DNA CAG DR – inhibitors of DNA CAG/GTC TO-PRO-1 complex, dose response, counter-screen for rCAG RNA repeat binder project, biochemical, fluorescence, TO-PRO-1 dye; AID 686960, 2013; DNA CAG/GTC duplex TO-PRO-1 dye displacement fluorescence; IC50, µM; 20% of 250 active; shares compounds with rCAG binder; in the data active means IC50 below about 10 µM
The depositor's hits bear a star; i = inactive; / = not tested or not shown.

SMILES	ADAM10 inh	DSG3 Ab inh	MPTP block	ADAM17 inh	rCAG binder	KLK7 zymogen act	rCAG binder conf	dCAG dye counter	others
CCn1c2ccccc2c2c3ncc4cccn4c3ccc21	-22.8	119.2	2.0	-14.2	39.3*	-12.8	55.5*	25.1*
Cc1ccc(-c2csc(NC(=O)/C=C/c3ccco3)c2C(=O)O)cc1	2.4	93.7	3.0	2.9	57.5*	-0.3	35.9*	9.6*
O=C(O)c1cccc2c1C(=O)c1ccc(-c3ccc(OC(F)(F)F)cc3)cc1S2(=O)=O	-1.4	99.7	1.4	-6.5	69.1*	2.7	59.9*	15.6*
CCOC(=O)CC1=NN(c2ccccc2)C(=O)C1	-1.9	97.6	1.5	-0.6	37.8*	0.5	8.6	5.0*
Fc1ccc(-c2nc3ccc(Br)cn3c2Cc2ccccc2C(F)(F)F)cc1	-21.9	/	-0.2	-1.2	51.2*	0.1	11.1	1.6
c1ccc(-c2nc3c([nH]2)CCc2nonc2-3)cc1	-4.0	99.5	-1.4	-1.7	1.0	-0.3	/	/
COC(=O)C1CCCN(C(=O)C2CCN(S(=O)(=O)c3cccc4cccnc34)CC2)C1 (centres undefined)	-4.0	/	/	-0.9	1.2	0.3	/	/
Cc1ccc(/C(O)=C2/C(=O)C(=O)N(c3ccccn3)C2c2ccc(F)cc2)cc1 (centres undefined)	4.4	120.7	0.1	0.3	7.8	2.5	/	/
Cc1ccc(S(=O)(=O)N2[C@@H](c3cccc(Cl)c3)C(C(=O)O)=CC[C@H]2c2cccs2)cc1	1.0	108.3	3.5	0.5	58.3*	-0.2	50.5*	15.0*
CCN1CCCCC(NC(=O)c2ccccc2OC)C1=O (centres undefined)	-13.2	/	/	-8.3	1.0	0.2	/	/
O=C1CCC(=O)c2ccc3c4c(ccc1c24)CC3	i	116.0	-0.3	-189.4	49.4*	7.7	4.1	3.4
CC1=NN(c2ccccc2C(=O)O)C(=O)C1N=Nc1ccccc1 (centres undefined)	2.3	107.0	-0.4	-1.5	44.1*	-0.2	40.0*	10.4*
Cc1ccc(S(=O)(=O)NC(=O)C2(C)CCN2C(=O)Cc2ccc(-c3ccccc3)cc2)cc1 (centres undefined)	-4.8	/	1.2	-0.2	58.5*	0.0	52.8*	15.1*
Cc1cc(C)cc(NC(=O)CSc2ncc(S(=O)(=O)c3ccccc3)c(=O)[nH]2)c1	6.5	/	/	3.4	60.9*	0.2	46.5*	15.2*
COc1cccc(C(c2c(C)[nH]n(-c3ccccc3)c2=O)c2c(C)[nH]n(-c3ccccc3)c2=O)c1OC	0.6	101.9	19.7	5.4	53.9*	0.6	42.4*	13.8*
Nc1c(C(=O)N/N=C/c2ccc(Cl)cc2)cnn1-c1ccccc1	2.0	/	0.1	-3.5	-1.4	0.4	/	/
CN(C(=O)CSc1nc(-c2ccc(C(C)(C)C)cc2)c(C#N)c(=O)[nH]1)C1CCCCC1	7.6	105.2	16.1	-1.9	70.3*	0.8	84.5*	50.1*
COc1cc(NS(=O)(=O)c2ccc(NC(=S)NC(=O)/C=C/c3ccco3)cc2)ncn1	-12.0	98.5	-1.3	-0.5	56.7*	0.0	47.9*	15.9*
Cn1cnc([N+](=O)[O-])c1Sc1nnc(-c2ccccc2)c(-c2ccccc2)n1	-5.8	/	/	-3.2	3.5	-0.1	/	/
COc1cc(Cl)ccc1OCc1cc(C(=O)N2C[C@]3(C)C[C@H]2CC(C)(C)C3)no1	1.2	116.4	2.6	4.2	-4.5	-0.2	/	/
COc1cccc(C2C(C(=O)c3cc4ccccc4o3)=C(O)C(=O)N2c2cc(C)on2)c1 (centres undefined)	-3.3	94.6	-2.0	-1.0	48.1*	2.2	52.4*	18.1*
O=S(=O)(Nc1ccc(-c2csc(-c3ccccc3)n2)cc1)c1ccccc1	13.4	100.0	4.6	5.0	22.0	-0.5	/	/
CCCCNC(=O)c1onc(CSc2cc(C)cc(C)c2)c1C(=O)O	-11.7	94.7	2.0	1.6	35.3*	0.1	26.0	4.4*
N#Cc1c(NC(=O)CSc2ncnc3sccc23)oc(-c2ccco2)c1-c1ccco1	-3.7	100.1	-0.2	-1.8	43.6*	1.1	54.7*	24.2*	DNA CAG DR=i
CCCCOc1ccc(S(=O)(=O)NC(=O)C2(C)CCN2C(=O)Cc2ccccc2Cl)cc1 (centres undefined)	-0.7	/	0.1	-0.9	43.5*	0.2	37.9*	9.1*
SMILES	ADAM10 inh	DSG3 Ab inh	MPTP block	ADAM17 inh	rCAG binder	KLK7 zymogen act	rCAG binder conf	dCAG dye counter	others
Cc1ccc(S(=O)(=O)/N=C2\C=C(NS(=O)(=O)c3ccccc3)C(=O)c3ccccc32)c(C)c1	8.5	99.0	45.7	1.5	53.9*	0.0	85.8*	58.2*
O=C(CN1C(=O)NC2(CCCC2)C1=O)Nc1cc(Cl)ccc1Oc1ccccc1	12.2	113.0	-1.8	2.1	1.8	0.3	/	/
COc1cccc(CNC(=O)[C@@H]2CCCN2)c1	-4.4	/	0.5	-1.2	1.4	0.3	/	/
CCCCCCCCN1C(=O)[C@@H](CC(=O)N2CCN(C(=O)OCC)CC2)C[C@@]2(C(=O)OC)C1=C[C@H](C(C)(C)C)O[C@@H]2C	-2.4	/	/	-0.8	5.5	0.3	/	/
CCOc1ccc(-c2cccc(NS(=O)(=O)c3ccccc3[N+](=O)[O-])c2)nn1	0.6	98.4	1.0	-2.6	34.7*	0.3	21.1	8.5*
COc1ccc(Cc2nnc(SCC(=O)Nc3c(C)cccc3C)[nH]c2=O)cc1	-1.8	111.4	0.0	-0.5	7.5	-0.1	/	/
